# In article PMC4336329 (PLoS ONE, 2015):
# The campaign covered roughly 310,000 compounds. About 14,000 (4.5%) showed an effect of 50% or more. Effects have a minus sign here. The sample as a whole holds a higher share of strong results than the screen did.
# Molecular target: human ether-à-go-go-related gene (hERG) potassium channel (human, UniProt Q12809)
# Assay: primary screen, population patch clamp on CHO cells stably expressing hERG; higher = less effect of the substance
# 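Also: peak tail current of the secondary pulse compared with the same well before compound.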
# Sequence of human ether-à-go-go-related gene (hERG) potassium channel (Q12809 whole entry, looked up): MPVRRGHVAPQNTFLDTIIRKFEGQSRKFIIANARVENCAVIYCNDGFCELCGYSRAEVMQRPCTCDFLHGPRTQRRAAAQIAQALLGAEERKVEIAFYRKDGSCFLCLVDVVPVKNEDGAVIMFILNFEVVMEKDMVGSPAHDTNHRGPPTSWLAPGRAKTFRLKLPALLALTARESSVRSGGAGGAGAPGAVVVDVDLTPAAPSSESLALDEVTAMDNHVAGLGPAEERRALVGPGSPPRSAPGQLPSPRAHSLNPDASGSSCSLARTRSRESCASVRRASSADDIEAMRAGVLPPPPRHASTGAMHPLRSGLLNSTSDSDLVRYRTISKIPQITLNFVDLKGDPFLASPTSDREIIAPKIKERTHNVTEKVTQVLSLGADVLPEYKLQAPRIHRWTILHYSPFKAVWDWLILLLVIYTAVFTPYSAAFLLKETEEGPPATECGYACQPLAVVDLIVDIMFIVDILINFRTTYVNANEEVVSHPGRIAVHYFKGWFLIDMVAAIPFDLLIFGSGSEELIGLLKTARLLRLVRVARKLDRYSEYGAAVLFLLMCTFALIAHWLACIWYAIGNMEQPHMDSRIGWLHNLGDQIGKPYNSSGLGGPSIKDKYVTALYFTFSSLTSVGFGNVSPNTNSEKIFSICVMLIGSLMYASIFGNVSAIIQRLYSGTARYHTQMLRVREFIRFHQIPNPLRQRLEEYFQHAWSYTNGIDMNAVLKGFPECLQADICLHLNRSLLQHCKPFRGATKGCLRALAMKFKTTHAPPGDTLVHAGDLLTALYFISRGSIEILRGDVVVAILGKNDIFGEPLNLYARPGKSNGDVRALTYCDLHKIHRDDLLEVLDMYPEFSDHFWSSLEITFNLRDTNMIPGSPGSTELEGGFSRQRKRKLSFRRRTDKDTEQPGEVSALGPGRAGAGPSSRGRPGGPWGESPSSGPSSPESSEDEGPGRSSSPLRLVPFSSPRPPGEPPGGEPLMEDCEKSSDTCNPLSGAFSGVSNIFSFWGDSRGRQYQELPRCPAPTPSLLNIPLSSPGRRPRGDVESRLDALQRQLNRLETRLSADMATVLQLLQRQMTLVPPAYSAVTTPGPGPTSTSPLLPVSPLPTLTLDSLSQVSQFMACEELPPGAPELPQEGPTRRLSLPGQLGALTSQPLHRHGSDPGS
row,Compound,"hERG current change (%, negative = inhibition) at 10uM [%]"
1,Cc1ccc(CN(C)CCc2ccccn2)cc1,-41.1
2,COc1ccc(NS(=O)(=O)c2ccc(N3CCOCC3)c(NC(=O)c3ccco3)c2)cc1,30.3
3,COc1ccccc1N1CCN(C(=O)COc2cc(C)ccc2C)CC1,-18.3
4,CSC[C@H](NC(=O)Cc1c(C)c2cc3c(C)c(C)oc3cc2oc1=O)C(=O)N[C@@H](Cc1ccccc1)C(=O)O,1.76
5,COc1cccc(N2CCN(C3CC(=O)N(c4ccc(F)c(Cl)c4)C3=O)CC2)c1 (centres unmarked),-12.6
6,COc1ccc(C(=O)C2CCCN(C3CSCCSC3)C2)cc1OC (centres unmarked),-21.8
7,CCOc1ccc(S(=O)(=O)N2CCC(C(=O)NCc3ccccn3)CC2)cc1,-25.9
8,Cc1ccc(N2CCCn3c2cc(C)c(C#N)c3=O)cc1Cl,-22.8
9,CC(Oc1ccc(Br)cc1)C(=O)NC1CCCCCC1 (centres unmarked),-12.4
10,Cc1nc2ccccc2n1CCOc1ccccc1,6.17
11,CC(C)(C)c1ccc(C(=O)C2CCCN(Cc3ccon3)C2)cc1 (centres unmarked),-1.45
12,Cc1cccc(NC(=O)COc2ccccc2C(=O)NC(C)c2ccccc2)c1 (centres unmarked),-8.56
13,CCN(CC)c1ccc(NC(=O)COc2ccc(N(C)S(=O)(=O)c3cccs3)cc2)cc1,8.15
14,O=c1[nH]c(=O)n(C2CCCCC2)c(O)c1/C=N/N1CCCCC1c1cccnc1 (centres unmarked),-13.6
15,COc1ccc(S(=O)(=O)N2CCC(n3cnc4ccccc43)CC2)cc1,-64.9
16,Cc1ccccc1/C=C1\Sc2ccc(C(=O)N3CCN(c4ccccn4)CC3)cc2N(C)C1=O,-26.1
17,CC(NC(=O)c1cccc(S(=O)(=O)N2CCc3ccccc32)c1)c1ccco1 (centres unmarked),-48
18,CN1CCN(Cc2nc3ccccc3c(=O)n2Cc2nc(-c3ccccc3F)cs2)CC1,-71
19,CCCCOC(=O)c1ccc(NC(=O)CSC2=Nc3ccccc3C3CC=NN23)cc1 (centres unmarked),15.4
20,CCCN(CCC)CCCNC(=O)CC(C(=O)N1CCc2ccccc21)n1ccnc1 (centres unmarked),-0.225
21,O=C(CC1C(=O)NCCN1Cc1cccc(Oc2ccccc2)c1)NCCc1cscn1 (centres unmarked),8.01
22,CCc1nnc(NC(=O)c2cc([N+](=O)[O-])ccc2N2CCOCC2)s1,-15

row,Compound,"hERG current change (%, negative = inhibition) at 10uM [%]"
1,COC(=O)C1=C(c2ccc(OC(F)(F)F)cc2)C[C@@H]2CC[C@H]1N2C(=O)NCc1cccc2ccccc12,20.4
2,O=C(OCC#CCSc1nnc(-c2ccccc2)o1)c1cccs1,-17.7
3,Cc1ccc2c(c1)C1CN(C)CCC1N2C(=O)COc1ccc(N(C)C(=O)C(C)(C)C)cc1 (centres unmarked),-9.48
4,CC(C)=CCN1CCN(CC#Cc2ccccc2)CC1CCO (centres unmarked),-13
5,CSCCC(NC(=O)C12CC3CC(CC(C3)C1)C2)C(=O)OCC(=O)c1ccccc1 (centres unmarked),12.7
6,Cc1sc(NC(=O)c2ccco2)c(CN2CCCCC2)c1C,-49.9
7,Cc1ccc(C(=O)N2N=C(c3ccc(NS(C)(=O)=O)cc3)CC2c2cccs2)cc1 (centres unmarked),-23.1
8,Cc1ccc2c(c1)c1c(n2C)C(C(N)=O)CCC1 (centres unmarked),-19.5
9,CCN1CCc2c(sc(NC(=S)NC(=O)c3ccco3)c2C(N)=O)C1,2.95
10,Cc1ccc(N(CCCCN2C(=O)c3ccccc3C2=O)C(=O)c2cccc([N+](=O)[O-])c2)cc1,-59.5
11,CCOC(=O)c1oc2ccccc2c1NC(=O)CN1CCN(C)CC1,-58.4
12,Cc1csc(=O)n1CC(=O)OCc1nnc(-c2ccc(Cl)cc2)o1,-2.32
13,O=C(Oc1ccc(Br)cc1)c1cccnc1,4.3
14,CCN(Cc1ccncc1)C(=O)c1cccs1,2
15,CCc1cc(C(=O)N2CCCC(CNC(=O)c3ccc(-c4ccccc4)cc3)C2)no1 (centres unmarked),-58.1
16,O=C1N(Cc2cccnc2)C[C@@H]2C[C@@H](c3cccc(Oc4ccccc4)c3)N3CCC[C@@]123,-59.4
17,CC1CCN(CC(=O)Nc2ccc(S(=O)(=O)N3C(C)CCCC3C)cc2)CC1 (centres unmarked),3.93
18,O=C(NCCc1ccc(Cl)cc1)C1CCCN(c2ncnc3c2nc2n3CCCCC2)C1 (centres unmarked),-57.2
19,COc1ccc(CN(C)CC2CCCN(CCc3ccc(Cl)cc3)C2)cc1OC (centres unmarked),-88.5
20,Cc1ccccc1NC(=O)Nc1nc2ccc(S(C)(=O)=O)cc2s1,-2.53
21,COc1ccc(S(=O)(=O)N(Cc2ccccc2)c2ccccc2C(=O)O)cc1,31.8
22,CCOC(=O)C(=O)Nc1ccc(S(=O)(=O)N2CCOCC2)cc1OC,4.78
